These results are taken from PubChem BioAssay (EPA / NIEHS).

Values joined by “and” are separate entries in the source; they are usually repeats but may differ in a detail not shown here. Identical values can stand only once. Results filed as inconclusive are left out. Active and inactive are the calls of the source. Rule for the calls, unless noted: active = hit-call score of the fitted dose curve at least 0.9, where 1 is the maximum; inconclusive = response in the unintended direction; inactive = score below 0.9.

Experiment [1] in a line: BSK_4H_Eotaxin3: BioMAP Diversity Plus: 4H Assay for Eotaxin 3 Biomarker Activity (AID 2283000; active = hit-call score of the fitted dose curve at least 0.9, where 1 is the maximum; inactive = score below 0.9). The note with it: primary human endothelial cells (HUVEC); actives raise or lower the signal. The essentials: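 Chemicals were added to human umbilical vein endothelium cultures, and Eotaxin-3 was quantified by ELISA at 24 h. Values were derived by bidirectional fitting with DMSO serving as negative control and activity baseline.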

Read-out in experiment [2]: Intercellular Adhesion Molecule 1 (ICAM1), ICAM1 (gene 3383)
Put plainly: BSK_3C_ICAM1: BioMAP Diversity Plus: 3C Assay for Intercellular Adhesion Molecule 1 (ICAM1) Biomarker Activity (AID 2283003; active = hit-call score of the fitted dose curve at least 0.9, where 1 is the maximum; inactive = score below 0.9). The note with it: primary human endothelial cells (HUVEC); actives raise or lower the signal. The essentials:
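Primary human umbilical vein endothelial cells in the BioMAP 3C system were exposed to chemicals for 24 h, then ICAM-1 was quantified by ELISA. Activity was fitted bidirectionally against the DMSO negative control baseline.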

Experiment [3] concerns the target human Retinoic Acid Receptor beta (RARb), RARB (gene 5915) (UniProt P10826). Put plainly: ATG_RARb_TRANS: Attagene TRANS-FACTORIAL HepG2 Assay for human Retinoic Acid Receptor beta (AID 2283004). In short, it runs like this:
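Transient transfection of HepG2 with multiple reporter units → chemical dosing, 24 h → total RNA isolation → RT with oligo(dT) → reporter-specific PCR, 6-FAM primer extension, HpaI digest → capillary electrophoresis. Positive direction vs DMSO control.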

Experiment [4] concerns the target Retinoic acid receptor alpha (Homo sapiens) (UniProt P10276). Put plainly: ATG_RARa_TRANS: Attagene TRANS-FACTORIAL HepG2 Assay for human Retinoic Acid Receptor alpha (RARa) (AID 2283005). The essentials:
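HepG2 transiently transfected with multiplex GAL4-UAS reporter units including a human RARa–GAL4 chimera; 24 h compound exposure. Reporter mRNA quantified by RT-PCR, 6-FAM labeling and capillary electrophoresis; gain of signal versus DMSO.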

Experiment [5] in a line: BSK_3C_Proliferation: Cell Proliferation Assessment in the BioMAP Diversity Plus: 3C Assay (AID 2283006; active = hit-call score of the fitted dose curve at least 0.9, where 1 is the maximum; inactive = score below 0.9;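 for AC50: potency may reflect either rise or fall in cell number versus DMSO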). The settings on record: primary human endothelial cells (HUVEC). In short, it runs like this: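 Human umbilical vein endothelial cells were grown sub-confluent and exposed to chemical for 48 h, then fixed with 10% TCA and stained with 0.1% sulforhodamine B; absorbance at 560 nm gave relative cell number, fitted bidirectionally against DMSO baseline.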

Experiment [6] deals with Nuclear receptor subfamily 1 group I member 2 (Homo sapiens) (UniProt O75469). Put plainly: ATG_PXR_TRANS: Attagene TRANS-FACTORIAL HepG2 Assay for human Pregnane X Receptor (PXR) (AID 2283008). In short, it runs like this:
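HepG2 cells transiently transfected with GAL4-UAS reporter units and PXR-Gal4 chimera, exposed 24 h. Reporter mRNA quantified by RT-PCR, fluorescent labelling, HpaI digestion and capillary electrophoresis; gain of signal vs DMSO.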

Experiment [7] concerns the target human Retinoic Acid Receptor gamma (RARg), RARG (gene 5916) (UniProt P13631). Put plainly: ATG_RARg_TRANS: Attagene TRANS-FACTORIAL HepG2 Assay for human Retinoic Acid Receptor gamma (RARg) (AID 2283009). In short, it runs like this: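 HepG2 cells transiently transfected with multiplexed reporter units expressing chimeric RARg-GAL4 and GAL4-UAS-driven reporters; 24 h compound exposure. Reporter mRNA quantified by RT-PCR with fluorescent labelling and capillary electrophoresis; gain-of-signal fitted relative to DMSO baseline.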

The target of experiment [8] is Retinoic acid receptor RXR-alpha (Homo sapiens) (UniProt P19793). Put plainly: ATG_RXRa_TRANS: Attagene TRANS-FACTORIAL HepG2 Assay for human Retinoid X Receptor alpha (RXRa) (AID 2283012). The essentials: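 HepG2 cells transiently transfected with multiplexed GAL4-UAS reporter units and chimeric NR-GAL4 fusions, dosed 24 h. Reporter mRNA measured by RT-PCR, FAM labelling, HpaI digestion and capillary electrophoresis; gain-of-signal fitted relative to DMSO baseline.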
Chain of Retinoic acid receptor RXR-alpha (Homo sapiens) (P19793 whole entry, looked up, the tested form may be a part): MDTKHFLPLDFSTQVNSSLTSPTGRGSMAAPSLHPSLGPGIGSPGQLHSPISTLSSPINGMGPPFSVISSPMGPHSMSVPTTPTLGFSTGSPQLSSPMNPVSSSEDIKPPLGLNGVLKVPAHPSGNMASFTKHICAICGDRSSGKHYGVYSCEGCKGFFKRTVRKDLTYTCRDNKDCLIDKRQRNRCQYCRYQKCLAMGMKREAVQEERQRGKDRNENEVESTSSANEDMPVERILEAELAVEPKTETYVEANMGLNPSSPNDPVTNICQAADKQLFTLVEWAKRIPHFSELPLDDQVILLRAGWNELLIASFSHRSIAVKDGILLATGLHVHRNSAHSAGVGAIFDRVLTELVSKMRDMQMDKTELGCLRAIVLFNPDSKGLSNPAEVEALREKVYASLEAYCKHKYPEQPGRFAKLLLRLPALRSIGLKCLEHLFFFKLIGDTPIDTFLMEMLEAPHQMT

The target in experiment [9] is human Retinoid X Receptor beta (RXRb), RXRB (gene 6257) (UniProt P28702). Put plainly: ATG_RXRb_TRANS: Attagene TRANS-FACTORIAL HepG2 Assay for human Retinoid X Receptor beta (RXRb) (AID 2283013). In short, it runs like this: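 HepG2 cells transiently transfected with multiplexed reporter units driven by GAL4-UAS and exogenous chimeric NR-Gal4 proteins; treated 24 h. Reporter mRNA measured by RT-PCR, 6-FAM labelling and capillary electrophoresis; gain-of-signal fitted versus DMSO baseline.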
Chain of human Retinoid X Receptor beta (RXRb), RXRB (gene 6257) (P28702 whole entry, looked up, the tested form may be a part): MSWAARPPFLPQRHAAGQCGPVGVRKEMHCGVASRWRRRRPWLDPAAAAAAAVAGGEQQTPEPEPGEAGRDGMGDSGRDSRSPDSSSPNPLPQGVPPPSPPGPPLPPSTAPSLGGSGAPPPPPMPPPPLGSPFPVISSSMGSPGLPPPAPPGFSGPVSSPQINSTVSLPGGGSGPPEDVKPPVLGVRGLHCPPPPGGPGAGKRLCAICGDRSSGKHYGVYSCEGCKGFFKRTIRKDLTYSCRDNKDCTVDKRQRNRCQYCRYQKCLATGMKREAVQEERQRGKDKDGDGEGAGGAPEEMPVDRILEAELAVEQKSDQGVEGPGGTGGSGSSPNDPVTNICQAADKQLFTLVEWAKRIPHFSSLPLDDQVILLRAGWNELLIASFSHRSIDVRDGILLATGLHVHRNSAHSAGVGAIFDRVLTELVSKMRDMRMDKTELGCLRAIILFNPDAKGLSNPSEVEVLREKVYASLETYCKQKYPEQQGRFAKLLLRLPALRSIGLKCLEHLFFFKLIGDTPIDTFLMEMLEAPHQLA

Experiment [10] deals with human Thyroid Receptor alpha (THRa1), THRA (gene 7067) (UniProt P10827). Put plainly: ATG_THRa1_TRANS: Attagene TRANS-FACTORIAL HepG2 Assay for human Thyroid Receptor alpha (THRa1) (AID 2283014). In short, it runs like this:
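Reporter transcript induction, read by capillary electrophoresis of 6-FAM-labelled RT-PCR products, reflects activity of a transfected THRa1-Gal4 fusion in HepG2 liver cells. Cells were dosed for 24 h; activity was fitted in the positive direction against DMSO.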

Read-out in experiment [11]: E-selectin (Homo sapiens) (UniProt P16581)
Put plainly: BSK_3C_Eselectin: BioMAP Diversity Plus: 3C Assay for Eselectin Biomarker Activity (AID 2283015; active = hit-call score of the fitted dose curve at least 0.9, where 1 is the maximum; inactive = score below 0.9). The note with it: primary human endothelial cells (HUVEC); actives raise or lower the signal. The essentials:
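ELISA read-out of E-selectin on endothelial monolayers after 24 h chemical treatment. Human umbilical vein primary cells served as the system, with DMSO defining baseline activity for bidirectional fitting.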

Read-out in experiment [12]: Interleukin-1 alpha (IL1a), IL1A (gene 3552)
Put plainly: BSK_BE3C_IL1a: BioMAP Diversity Plus: BE3C Assay for Interleukin-1 alpha (IL1a) Biomarker Activity (AID 2283016; active = hit-call score of the fitted dose curve at least 0.9, where 1 is the maximum; inactive = score below 0.9). The note with it: primary human bronchial epithelial cells; actives raise or lower the signal. In short, it runs like this: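 Human primary bronchial epithelial cells (BE3C system) were dosed with compound and IL-1a measured by ELISA 24 h later. Activity was fitted bidirectionally against DMSO baseline; cytotoxicity was tracked in parallel cultures by SRB total-protein staining.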

Read-out in experiment [13]: Monocyte Chemoattractant Protein-1 (MCP1), CCL2 (gene 6347)
Put plainly: BSK_3C_MCP1: BioMAP Diversity Plus: 3C Assay for Monocyte Chemoattractant Protein-1 (MCP1) Biomarker Activity (AID 2283017; active = hit-call score of the fitted dose curve at least 0.9, where 1 is the maximum; inactive = score below 0.9). The settings on record: primary human endothelial cells (HUVEC); actives raise or lower the signal. The essentials:
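ELISA read-out of MCP-1 from human umbilical vein endothelial cell cultures harvested 24 h post-dosing. Gain or loss of signal was fitted relative to DMSO.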

Read-out in experiment [14]: Monocyte Chemoattractant Protein-1 (MCP1), CCL2 (gene 6347)
Put plainly: BSK_4H_MCP1: BioMAP Diversity Plus: 4H Assay for Monocyte Chemoattractant Protein-1 (MCP1) Biomarker Activity (AID 2283018; active = hit-call score of the fitted dose curve at least 0.9, where 1 is the maximum; inactive = score below 0.9). The settings on record: primary human endothelial cells (HUVEC); actives raise or lower the signal. In short, it runs like this: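 Human umbilical vein endothelial cells (4H system) dosed with chemical; MCP-1 measured by ELISA 24 h after dosing. Bidirectional curve fitting against DMSO negative control as baseline; parallel SRB total-protein staining tracks overt cytotoxicity.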

Read-out in experiment [15]: Human Leukocyte Antigen - DR isotype (HLADR), HLA-DRA (gene 3122)
Put plainly: BSK_3C_HLADR: BioMAP Diversity Plus: 3C Assay for Human Leukocyte Antigen - DR isotype (HLADR) Biomarker Activity (AID 2283019; active = hit-call score of the fitted dose curve at least 0.9, where 1 is the maximum; inactive = score below 0.9). The note with it: primary human endothelial cells (HUVEC); actives raise or lower the signal. In short, it runs like this: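 ELISA readout of surface HLA-DR on human umbilical vein endothelium, taken 24 h after chemical treatment. Gain- and loss-of-signal were both fitted relative to DMSO.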

In experiment [16] the target is human Peroxisome Proliferator-activated Receptor alpha (PPARa), PPARA (gene 5465) (UniProt Q07869). Put plainly: ATG_PPARa_TRANS: Attagene TRANS-FACTORIAL HepG2 Assay for human Peroxisome Proliferator-activated Receptor alpha (PPARa) (AID 2283001). The essentials:
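Measures transcriptional activity of an exogenous chimeric PPARa-Gal4 protein in transiently transfected HepG2 cells after 24 h dosing. Reporter mRNA quantified via RT-PCR and capillary electrophoresis; DMSO served as negative control.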

Experiment [17] has as its target human Peroxisome Proliferator-activated Receptor delta (PPARd), PPARD (gene 5467) (UniProt Q03181). Put plainly: ATG_PPARd_TRANS: Attagene TRANS-FACTORIAL HepG2 Assay for human Peroxisome Proliferator-activated Receptor delta (PPARd) (AID 2283002). In short, it runs like this:
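Fluorescence from capillary electrophoresis of labelled RT-PCR reporter fragments gives the signal; DMSO sets baseline. Cells: HepG2 transiently carrying GAL4-UAS reporter units plus chimeric nuclear receptor-Gal4 proteins, exposed to chemicals for 24 h.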

Experiment [18] has as its target Peroxisome proliferator-activated receptor gamma (Homo sapiens) (UniProt P37231). Put plainly: ATG_PPARg_TRANS: Attagene TRANS-FACTORIAL HepG2 Assay for human Peroxisome Proliferator-activated Receptor-gamma (PPARg) (AID 2283007). The essentials:
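Chimeric NR-Gal4 transactivation is measured in transiently transfected HepG2 cells by reporter mRNA induction at 24 h. Detection uses RT-PCR with fluorescent labelling and capillary electrophoresis; DMSO defines baseline.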

The target of experiment [19] is human RAR-related Orphan Receptor beta (RORb), RORB (gene 6096) (UniProt Q92753). Put plainly: ATG_RORb_TRANS: Attagene TRANS-FACTORIAL HepG2 Assay for human RAR-related Orphan Receptor beta (RORb) (AID 2283010). In short, it runs like this: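 HepG2 cells were transiently transfected with multiplexed GAL4-UAS reporter units expressing chimeric nuclear receptor–GAL4 proteins, then dosed for 24 h. Reporter mRNA was quantified by RT-PCR with fluorescent labelling and capillary electrophoresis; gain of signal was fitted relative to DMSO.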

Experiment [20] deals with human RAR-related Orphan Receptor gamma (RORg), RORC (gene 6097) (UniProt P51449). Put plainly: ATG_RORg_TRANS: Attagene TRANS-FACTORIAL HepG2 Assay for human RAR-related Orphan Receptor gamma (RORg) (AID 2283011). The essentials: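 First, HepG2 liver cells were transfected with GAL4-UAS-driven reporter constructs and the RORg-Gal4 fusion. Next, they were treated with chemical for 24 h. Finally, reporter mRNA was quantified by RT-PCR and capillary electrophoresis, with upward activity fitted against DMSO.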

Chain of human Retinoic Acid Receptor gamma (RARg), RARG (gene 5916) (P13631 whole entry, looked up, the tested form may be a part): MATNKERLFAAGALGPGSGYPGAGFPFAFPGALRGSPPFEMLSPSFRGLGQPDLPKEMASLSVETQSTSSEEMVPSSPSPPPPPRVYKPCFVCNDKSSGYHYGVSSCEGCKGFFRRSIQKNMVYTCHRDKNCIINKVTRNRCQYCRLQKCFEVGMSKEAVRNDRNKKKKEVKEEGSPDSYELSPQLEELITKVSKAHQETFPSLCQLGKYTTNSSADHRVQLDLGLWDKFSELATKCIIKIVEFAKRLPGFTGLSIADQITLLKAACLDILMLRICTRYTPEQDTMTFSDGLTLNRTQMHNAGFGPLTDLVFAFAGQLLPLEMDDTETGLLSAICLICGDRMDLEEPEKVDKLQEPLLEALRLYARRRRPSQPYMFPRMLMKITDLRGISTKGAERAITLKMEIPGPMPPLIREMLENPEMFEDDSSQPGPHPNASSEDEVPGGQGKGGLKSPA
Chain of human Retinoic Acid Receptor beta (RARb), RARB (gene 5915) (P10826 whole entry, looked up): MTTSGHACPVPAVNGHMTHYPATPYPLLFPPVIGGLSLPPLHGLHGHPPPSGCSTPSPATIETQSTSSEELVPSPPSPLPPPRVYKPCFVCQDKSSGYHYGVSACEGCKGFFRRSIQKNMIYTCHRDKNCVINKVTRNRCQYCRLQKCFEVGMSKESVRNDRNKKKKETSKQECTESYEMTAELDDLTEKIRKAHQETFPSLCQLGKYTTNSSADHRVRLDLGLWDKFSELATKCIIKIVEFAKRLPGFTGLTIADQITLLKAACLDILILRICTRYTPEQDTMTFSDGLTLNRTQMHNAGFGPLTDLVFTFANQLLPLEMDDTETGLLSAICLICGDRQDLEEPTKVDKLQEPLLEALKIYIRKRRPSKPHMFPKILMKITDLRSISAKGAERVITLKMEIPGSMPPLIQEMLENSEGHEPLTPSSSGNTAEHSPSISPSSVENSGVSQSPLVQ
Chain of human Thyroid Receptor alpha (THRa1), THRA (gene 7067) (P10827 whole entry, looked up, the tested form may be a part): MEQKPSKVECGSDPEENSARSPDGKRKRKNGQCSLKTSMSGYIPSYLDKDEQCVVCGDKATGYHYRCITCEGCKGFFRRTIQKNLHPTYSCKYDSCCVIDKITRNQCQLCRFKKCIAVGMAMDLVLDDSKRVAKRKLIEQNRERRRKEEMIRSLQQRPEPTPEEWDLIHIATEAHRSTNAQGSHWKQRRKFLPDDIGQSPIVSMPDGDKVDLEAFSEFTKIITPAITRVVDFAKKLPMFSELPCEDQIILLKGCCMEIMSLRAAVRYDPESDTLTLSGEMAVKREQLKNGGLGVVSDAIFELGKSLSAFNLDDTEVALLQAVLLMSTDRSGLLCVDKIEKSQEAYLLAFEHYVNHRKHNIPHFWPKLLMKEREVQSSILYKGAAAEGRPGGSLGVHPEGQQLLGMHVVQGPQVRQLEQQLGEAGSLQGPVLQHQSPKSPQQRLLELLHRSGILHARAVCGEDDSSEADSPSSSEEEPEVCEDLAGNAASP
Chain of Nuclear receptor subfamily 1 group I member 2 (Homo sapiens) (O75469 whole entry, looked up, the tested form may be a part): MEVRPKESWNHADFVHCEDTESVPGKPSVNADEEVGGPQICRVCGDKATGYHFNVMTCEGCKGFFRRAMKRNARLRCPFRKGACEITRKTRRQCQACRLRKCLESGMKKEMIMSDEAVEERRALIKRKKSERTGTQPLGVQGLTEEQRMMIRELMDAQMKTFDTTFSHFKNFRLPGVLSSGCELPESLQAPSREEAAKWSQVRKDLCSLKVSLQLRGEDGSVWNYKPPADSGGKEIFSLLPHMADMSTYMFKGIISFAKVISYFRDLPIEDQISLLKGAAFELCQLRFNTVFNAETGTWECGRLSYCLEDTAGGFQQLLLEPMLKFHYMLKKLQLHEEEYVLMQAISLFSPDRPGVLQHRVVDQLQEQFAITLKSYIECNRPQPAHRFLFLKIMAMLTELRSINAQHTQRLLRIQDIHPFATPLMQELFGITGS
Chain of E-selectin (Homo sapiens) (P16581 whole entry, looked up): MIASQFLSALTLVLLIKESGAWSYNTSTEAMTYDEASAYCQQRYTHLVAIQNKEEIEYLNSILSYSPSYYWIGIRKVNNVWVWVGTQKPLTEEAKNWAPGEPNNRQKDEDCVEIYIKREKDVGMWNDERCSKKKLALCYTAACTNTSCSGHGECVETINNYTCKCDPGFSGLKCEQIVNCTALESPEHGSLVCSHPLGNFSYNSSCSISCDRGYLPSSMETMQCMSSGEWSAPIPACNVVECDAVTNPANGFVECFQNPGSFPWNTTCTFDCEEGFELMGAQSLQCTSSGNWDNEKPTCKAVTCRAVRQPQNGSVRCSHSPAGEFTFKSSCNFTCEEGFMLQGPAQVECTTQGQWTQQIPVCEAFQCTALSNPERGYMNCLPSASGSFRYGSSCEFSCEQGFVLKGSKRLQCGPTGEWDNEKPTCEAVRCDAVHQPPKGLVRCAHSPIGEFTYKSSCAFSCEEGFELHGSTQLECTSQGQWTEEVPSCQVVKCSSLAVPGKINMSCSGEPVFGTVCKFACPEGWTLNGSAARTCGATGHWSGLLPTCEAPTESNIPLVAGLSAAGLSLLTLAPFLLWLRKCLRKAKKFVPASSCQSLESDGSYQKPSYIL
Chain of Retinoic acid receptor alpha (Homo sapiens) (P10276 whole entry, looked up, the tested form may be a part): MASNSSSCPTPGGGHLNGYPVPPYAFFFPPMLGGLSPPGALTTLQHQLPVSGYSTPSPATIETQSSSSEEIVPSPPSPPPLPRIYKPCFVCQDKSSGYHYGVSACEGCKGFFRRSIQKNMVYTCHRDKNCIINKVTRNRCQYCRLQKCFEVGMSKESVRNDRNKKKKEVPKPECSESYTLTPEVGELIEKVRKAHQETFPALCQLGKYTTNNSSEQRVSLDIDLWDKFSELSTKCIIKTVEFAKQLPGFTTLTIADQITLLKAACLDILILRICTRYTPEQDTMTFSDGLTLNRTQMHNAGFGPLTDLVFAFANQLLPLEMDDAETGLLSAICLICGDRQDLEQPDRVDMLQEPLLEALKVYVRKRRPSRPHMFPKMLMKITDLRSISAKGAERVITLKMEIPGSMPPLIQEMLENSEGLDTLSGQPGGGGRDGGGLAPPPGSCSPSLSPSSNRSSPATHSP
Chain of Peroxisome proliferator-activated receptor gamma (Homo sapiens) (P37231 whole entry, looked up, the tested form may be a part): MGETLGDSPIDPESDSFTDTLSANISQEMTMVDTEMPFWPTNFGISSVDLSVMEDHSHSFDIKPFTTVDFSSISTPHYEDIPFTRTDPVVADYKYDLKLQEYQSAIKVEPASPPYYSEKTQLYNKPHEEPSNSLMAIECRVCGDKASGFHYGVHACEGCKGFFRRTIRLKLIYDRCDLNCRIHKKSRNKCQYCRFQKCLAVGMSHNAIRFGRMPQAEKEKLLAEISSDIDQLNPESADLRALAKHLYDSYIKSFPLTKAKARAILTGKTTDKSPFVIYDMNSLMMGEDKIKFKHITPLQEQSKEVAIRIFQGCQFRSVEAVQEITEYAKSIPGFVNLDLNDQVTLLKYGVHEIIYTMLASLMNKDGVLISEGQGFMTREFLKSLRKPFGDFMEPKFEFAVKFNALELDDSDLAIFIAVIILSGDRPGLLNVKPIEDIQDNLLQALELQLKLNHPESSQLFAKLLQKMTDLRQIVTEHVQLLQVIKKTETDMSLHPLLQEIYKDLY
Chain of human Peroxisome Proliferator-activated Receptor alpha (PPARa), PPARA (gene 5465) (Q07869 whole entry, looked up, the tested form may be a part): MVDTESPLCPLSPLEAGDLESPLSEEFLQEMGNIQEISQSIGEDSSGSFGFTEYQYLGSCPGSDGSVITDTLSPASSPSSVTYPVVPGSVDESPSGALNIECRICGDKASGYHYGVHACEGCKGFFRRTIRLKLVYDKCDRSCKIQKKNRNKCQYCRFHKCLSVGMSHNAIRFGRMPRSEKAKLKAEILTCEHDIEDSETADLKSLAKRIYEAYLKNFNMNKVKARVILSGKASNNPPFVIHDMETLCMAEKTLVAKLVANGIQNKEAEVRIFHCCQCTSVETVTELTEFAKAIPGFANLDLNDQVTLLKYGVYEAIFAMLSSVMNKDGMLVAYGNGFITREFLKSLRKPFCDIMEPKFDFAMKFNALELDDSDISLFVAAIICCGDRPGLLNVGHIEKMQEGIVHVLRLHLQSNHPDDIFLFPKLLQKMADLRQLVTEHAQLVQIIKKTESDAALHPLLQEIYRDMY

By AC50 is commonly meant the concentration giving half of the maximal activity seen. Regarding `Clc1cc(Cl)c(Cl)c(Cl)c1Cl`, the AC50 in experiment [1] is 31.4 µM (active); in experiment [6], 27.6 µM (active); in [9] it was 21.2 µM (active); in experiment [12], 20 µM (active); in [15] it was 20 µM (active). Besides, the result in [2], in experiment [3], in experiment [4], in experiment [5], in experiment [7] and in experiment [8] was inactive. Besides, the molecule was called inactive in experiment [10], in experiment [11], in [13] and in [14].

As for `Nc1ccc(Cl)c(N)c1`, the molecule was called inactive in experiment [16], in experiment [17], in experiment [3], in experiment [4], in experiment [18] and in [6]. In addition, the result in [7], in [19], in experiment [8], in experiment [9] and in [10] was inactive.

For `CC=CC(=O)OCC(C)C`, the result in [16], in [17], in experiment [3], in experiment [4], in experiment [18] and in experiment [6] was inactive. Moreover, the result in experiment [7], in experiment [19], in [8] and in experiment [10] was inactive.

Turning to `COc1ccc(C(=O)/C(Br)=C\C(=O)O)cc1`, the AC50 in [1] is 8.38 µM (active) and 20 µM (active); in [2], 32.2 µM (active) and 33.3 µM (active); in experiment [5], 6.82 µM (active) and 20 µM (active); in experiment [6], 6.78 µM (active); in [11], 15.2 µM (active) and 20 µM (active); in experiment [12] it was 25.5 µM (active) and 15.9 µM (active). The AC50 was 28.8 µM (active) and 30.2 µM (active) in [13]; 16.6 µM (active) and 29.4 µM (active) in experiment [14]; 12.4 µM (active) and 20 µM (active) in experiment [15]. Also, the result in experiment [7], in [20], in experiment [8], in experiment [9] and in experiment [10] was inactive.
